For some of these results: Potency and affinity values are given separately.
Tests used:
Design in all cases: scale not given: direction of the effect not stated beside the values
[1] = target: Protein translocase subunit SecA (Escherichia coli (strain K12)) (UniProt P10408); assay: Assay to Identify E. coli SecA ATPase Inhibitors; assay type: functional; conditions: 30 µM
[2] = target: T1, Ubiquitin-activating enzyme e1, putative (Leishmania donovani (strain BPK282A1)) (UniProt E9BSI1); assay: Leishmania donovani Ubiquitin Activating Enzyme (LdE1); assay type: functional; conditions: 30 µM
T1 sequence (whole entry): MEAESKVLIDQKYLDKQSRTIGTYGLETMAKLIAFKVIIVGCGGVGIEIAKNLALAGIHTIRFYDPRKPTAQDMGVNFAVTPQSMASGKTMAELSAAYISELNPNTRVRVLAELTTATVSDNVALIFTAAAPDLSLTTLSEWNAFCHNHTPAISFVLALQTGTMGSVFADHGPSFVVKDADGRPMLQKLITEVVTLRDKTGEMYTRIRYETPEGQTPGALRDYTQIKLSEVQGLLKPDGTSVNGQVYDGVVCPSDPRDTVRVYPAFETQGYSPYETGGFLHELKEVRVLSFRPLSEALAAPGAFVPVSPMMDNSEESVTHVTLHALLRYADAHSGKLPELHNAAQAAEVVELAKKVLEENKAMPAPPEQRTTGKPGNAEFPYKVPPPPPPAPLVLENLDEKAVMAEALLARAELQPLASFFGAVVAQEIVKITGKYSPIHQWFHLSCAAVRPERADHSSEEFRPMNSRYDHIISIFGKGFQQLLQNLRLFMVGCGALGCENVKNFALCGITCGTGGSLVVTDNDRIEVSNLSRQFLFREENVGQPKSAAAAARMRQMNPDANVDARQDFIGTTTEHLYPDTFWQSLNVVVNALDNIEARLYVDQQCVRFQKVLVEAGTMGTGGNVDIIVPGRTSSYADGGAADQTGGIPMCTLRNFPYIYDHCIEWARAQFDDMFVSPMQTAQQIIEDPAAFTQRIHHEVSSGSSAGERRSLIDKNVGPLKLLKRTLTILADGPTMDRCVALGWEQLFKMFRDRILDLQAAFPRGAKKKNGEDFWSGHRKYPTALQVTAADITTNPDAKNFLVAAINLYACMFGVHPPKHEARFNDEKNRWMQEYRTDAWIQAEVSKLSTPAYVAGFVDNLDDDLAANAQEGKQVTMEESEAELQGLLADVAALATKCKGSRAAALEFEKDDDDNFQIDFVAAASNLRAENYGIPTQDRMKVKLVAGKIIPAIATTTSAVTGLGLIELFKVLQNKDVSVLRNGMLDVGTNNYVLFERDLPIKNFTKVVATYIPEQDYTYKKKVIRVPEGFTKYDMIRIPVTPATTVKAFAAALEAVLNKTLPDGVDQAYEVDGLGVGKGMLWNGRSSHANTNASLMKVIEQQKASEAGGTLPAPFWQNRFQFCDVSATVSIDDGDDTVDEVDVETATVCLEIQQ

[3] = target: AMP-activated protein kinase, AMPK (Homo sapiens) (UniProt P54646+O43741+P54619+Q9UGJ0+Q9Y478+Q13131+Q9UGI9); assay: AMP-dependent Kinase enzyme assay. An in vitro enzyme assay that detects ADP turnover that is directly proportional to AMPK activity. This uses naive AMPK that is activated during the assay with MK-8722; assay type: functional; conditions: 30 µM
[4] = target: Sialic acid-binding Ig-like lectin 9 (Homo sapiens) (UniProt Q9Y336); assay: Hs-Siglec9 ALPHAscreen SOP 20170721; conditions: 10 µM
Chain of Sialic acid-binding Ig-like lectin 9 (Homo sapiens) (Q9Y336 whole entry): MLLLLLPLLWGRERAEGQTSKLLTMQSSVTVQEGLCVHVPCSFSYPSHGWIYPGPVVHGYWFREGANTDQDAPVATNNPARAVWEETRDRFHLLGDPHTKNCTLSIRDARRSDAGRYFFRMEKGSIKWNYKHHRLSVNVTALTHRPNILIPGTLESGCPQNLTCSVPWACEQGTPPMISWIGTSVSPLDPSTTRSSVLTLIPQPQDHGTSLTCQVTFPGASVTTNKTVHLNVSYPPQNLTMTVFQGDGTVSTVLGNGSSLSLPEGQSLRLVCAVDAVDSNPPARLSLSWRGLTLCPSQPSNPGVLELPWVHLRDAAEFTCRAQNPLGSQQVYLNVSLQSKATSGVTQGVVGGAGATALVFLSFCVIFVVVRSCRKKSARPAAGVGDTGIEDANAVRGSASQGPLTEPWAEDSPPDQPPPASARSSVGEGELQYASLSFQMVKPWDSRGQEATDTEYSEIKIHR

Trypanosoma cruzi = assay: Trypanosoma cruzi phosphomannomutase and mannose-1-phosphate guanylyltransferase assay; assay type: functional; conditions: 10 µM
[5] = target: T2, Arginase-2, mitochondrial (Homo sapiens) (UniProt P78540); assay: in vitro enzyme assay to detect the production of urea directly proportional to the activity of Arginase II; assay type: functional; conditions: 33.3 µM; note: in the data most compounds retested in dose-response had high values
T2 sequence (whole entry): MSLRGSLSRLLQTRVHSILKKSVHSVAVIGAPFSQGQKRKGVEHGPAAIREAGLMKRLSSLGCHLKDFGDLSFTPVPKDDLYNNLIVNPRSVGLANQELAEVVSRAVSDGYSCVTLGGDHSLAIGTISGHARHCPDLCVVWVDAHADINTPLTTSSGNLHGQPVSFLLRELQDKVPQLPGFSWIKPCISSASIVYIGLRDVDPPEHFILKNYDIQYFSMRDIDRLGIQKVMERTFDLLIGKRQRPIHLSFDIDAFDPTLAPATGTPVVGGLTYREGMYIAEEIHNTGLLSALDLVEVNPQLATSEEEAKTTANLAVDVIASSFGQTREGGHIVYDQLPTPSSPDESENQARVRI

[6] = target: T3, Proteasome subunit beta (Trypanosoma cruzi) (UniProt O96673); assay: Trypanosoma cruzi proteasome chymotrypsin-like activity (TcProtChymo) assay.; note: in the data most compounds retested in dose-response had high values; assay type: functional; conditions: 9.37 µM
T3 sequence (whole entry): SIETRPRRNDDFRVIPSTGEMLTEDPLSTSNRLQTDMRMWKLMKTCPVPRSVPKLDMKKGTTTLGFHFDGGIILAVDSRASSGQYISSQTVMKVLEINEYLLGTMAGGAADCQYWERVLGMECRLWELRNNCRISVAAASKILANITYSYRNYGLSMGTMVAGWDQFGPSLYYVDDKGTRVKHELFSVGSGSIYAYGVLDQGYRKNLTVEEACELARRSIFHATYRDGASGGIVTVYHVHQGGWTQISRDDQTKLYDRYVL

Homo sapiens = organism: Homo sapiens; assay: To identify inhibition of the IFN signalling (Jak-Stat) pathway via expression of an eGFP reporter gene under the control of an IFN-stimulated response element (ISRE) containing MxA promoter.; assay type: functional; conditions: 30 µM
[7] = target: T4, Tyrosyl-tRNA synthetase, putative (Trypanosoma cruzi (strain CL Brener)) (UniProt Q4DSP6); assay: Trypanosoma cruzi tyrosyl tRNA synthetase (TcYRS) _High Tyrosine SOP; assay type: functional; conditions: 30 µM; note: in the data most compounds retested in dose-response had high values
T4 sequence (whole entry): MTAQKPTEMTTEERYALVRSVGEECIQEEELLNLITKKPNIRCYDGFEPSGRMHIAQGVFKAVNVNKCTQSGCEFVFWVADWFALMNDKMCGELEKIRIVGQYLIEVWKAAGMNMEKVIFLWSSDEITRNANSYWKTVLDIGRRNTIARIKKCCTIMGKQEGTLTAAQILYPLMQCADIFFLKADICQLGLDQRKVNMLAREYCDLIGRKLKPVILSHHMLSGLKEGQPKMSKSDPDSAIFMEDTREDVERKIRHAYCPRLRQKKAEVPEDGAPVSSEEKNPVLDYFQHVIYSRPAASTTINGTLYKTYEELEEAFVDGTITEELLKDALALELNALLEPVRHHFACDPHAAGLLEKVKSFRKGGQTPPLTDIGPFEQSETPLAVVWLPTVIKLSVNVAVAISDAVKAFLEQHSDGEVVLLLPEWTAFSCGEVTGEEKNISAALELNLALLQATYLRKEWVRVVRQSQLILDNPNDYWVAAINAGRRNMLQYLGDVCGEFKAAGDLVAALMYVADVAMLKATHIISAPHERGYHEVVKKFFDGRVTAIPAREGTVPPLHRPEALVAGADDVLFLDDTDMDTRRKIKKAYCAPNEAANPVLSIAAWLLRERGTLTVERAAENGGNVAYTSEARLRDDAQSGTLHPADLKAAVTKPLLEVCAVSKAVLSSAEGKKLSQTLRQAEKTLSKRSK

[8] = target: T4, Tyrosyl-tRNA synthetase, putative (Trypanosoma cruzi (strain CL Brener)); assay: Trypanosoma cruzi tyrosyl tRNA synthetase (TcYRS) SOP; assay type: functional; conditions: 30 µM
[9] = target: Chromo domain-containing protein 1 (Saccharomyces cerevisiae (strain ATCC 204508 / S288c) (Baker's yeast)) (UniProt P32657); assay: ScCHD-1 Enzyme Inhibition Assay; assay type: functional; conditions: 30 µM; note: in the data most compounds retested in dose-response had high values
Chain of Chromo domain-containing protein 1 (Saccharomyces cerevisiae (strain ATCC 204508 / S288c) (Baker's yeast)) (P32657 whole entry, the tested form may be a part): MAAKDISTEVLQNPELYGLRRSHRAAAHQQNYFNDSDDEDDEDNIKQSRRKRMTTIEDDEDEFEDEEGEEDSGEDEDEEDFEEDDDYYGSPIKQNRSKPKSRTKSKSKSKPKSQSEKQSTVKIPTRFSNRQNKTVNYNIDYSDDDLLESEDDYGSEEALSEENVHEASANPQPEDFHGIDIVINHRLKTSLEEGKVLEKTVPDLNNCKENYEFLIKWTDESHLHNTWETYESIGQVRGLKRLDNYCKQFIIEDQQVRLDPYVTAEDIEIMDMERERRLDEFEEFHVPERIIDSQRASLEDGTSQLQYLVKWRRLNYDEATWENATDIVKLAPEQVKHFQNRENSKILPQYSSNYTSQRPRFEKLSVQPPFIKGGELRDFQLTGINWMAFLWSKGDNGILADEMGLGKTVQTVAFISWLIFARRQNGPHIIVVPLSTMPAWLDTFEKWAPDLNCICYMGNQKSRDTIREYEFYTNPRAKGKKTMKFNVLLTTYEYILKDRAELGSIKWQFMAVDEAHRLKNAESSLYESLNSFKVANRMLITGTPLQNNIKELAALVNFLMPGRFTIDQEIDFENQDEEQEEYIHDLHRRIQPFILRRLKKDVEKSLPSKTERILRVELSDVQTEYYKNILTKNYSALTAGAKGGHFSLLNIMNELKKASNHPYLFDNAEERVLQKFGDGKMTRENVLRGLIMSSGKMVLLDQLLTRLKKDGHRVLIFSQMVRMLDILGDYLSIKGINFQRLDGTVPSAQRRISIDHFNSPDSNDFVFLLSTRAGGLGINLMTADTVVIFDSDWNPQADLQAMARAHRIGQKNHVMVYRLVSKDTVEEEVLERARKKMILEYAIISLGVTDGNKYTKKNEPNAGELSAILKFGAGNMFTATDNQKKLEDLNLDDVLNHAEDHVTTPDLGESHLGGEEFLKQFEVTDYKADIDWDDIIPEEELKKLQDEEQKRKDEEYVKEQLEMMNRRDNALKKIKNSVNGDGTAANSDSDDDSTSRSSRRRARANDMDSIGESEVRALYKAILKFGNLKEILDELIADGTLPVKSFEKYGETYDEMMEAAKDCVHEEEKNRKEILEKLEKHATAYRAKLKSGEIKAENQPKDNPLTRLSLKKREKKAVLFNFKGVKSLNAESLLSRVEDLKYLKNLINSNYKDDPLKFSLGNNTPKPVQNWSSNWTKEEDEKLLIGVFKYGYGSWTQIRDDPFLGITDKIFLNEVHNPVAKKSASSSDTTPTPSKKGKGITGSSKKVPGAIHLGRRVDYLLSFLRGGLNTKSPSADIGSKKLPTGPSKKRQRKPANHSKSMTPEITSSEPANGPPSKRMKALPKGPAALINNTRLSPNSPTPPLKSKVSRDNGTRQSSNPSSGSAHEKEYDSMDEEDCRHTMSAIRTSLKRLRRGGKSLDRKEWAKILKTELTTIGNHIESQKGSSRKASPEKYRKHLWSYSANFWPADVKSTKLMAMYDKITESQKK

Chain of Protein translocase subunit SecA (Escherichia coli (strain K12)) (P10408 whole entry): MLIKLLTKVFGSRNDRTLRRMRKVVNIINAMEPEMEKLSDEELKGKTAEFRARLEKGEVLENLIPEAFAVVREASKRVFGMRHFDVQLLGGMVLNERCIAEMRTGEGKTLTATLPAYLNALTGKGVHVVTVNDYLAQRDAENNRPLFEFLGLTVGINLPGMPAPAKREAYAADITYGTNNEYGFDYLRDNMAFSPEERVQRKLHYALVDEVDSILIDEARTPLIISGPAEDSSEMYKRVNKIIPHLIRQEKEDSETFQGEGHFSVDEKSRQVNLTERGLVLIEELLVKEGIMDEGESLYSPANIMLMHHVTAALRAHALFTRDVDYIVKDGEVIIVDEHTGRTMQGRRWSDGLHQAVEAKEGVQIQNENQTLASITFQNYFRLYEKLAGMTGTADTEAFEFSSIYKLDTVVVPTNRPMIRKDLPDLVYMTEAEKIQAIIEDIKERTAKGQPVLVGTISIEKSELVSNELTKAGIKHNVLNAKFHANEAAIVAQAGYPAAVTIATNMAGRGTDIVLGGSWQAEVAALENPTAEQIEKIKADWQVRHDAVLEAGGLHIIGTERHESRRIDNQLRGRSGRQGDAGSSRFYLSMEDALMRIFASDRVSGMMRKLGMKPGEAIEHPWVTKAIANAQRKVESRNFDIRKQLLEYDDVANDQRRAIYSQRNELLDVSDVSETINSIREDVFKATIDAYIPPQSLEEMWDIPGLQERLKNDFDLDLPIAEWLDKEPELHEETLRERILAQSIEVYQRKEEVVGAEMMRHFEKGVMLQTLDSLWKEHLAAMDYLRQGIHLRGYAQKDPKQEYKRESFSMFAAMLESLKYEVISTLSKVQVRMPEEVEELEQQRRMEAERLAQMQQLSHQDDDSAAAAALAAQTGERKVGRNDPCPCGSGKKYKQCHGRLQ

| Compound | Percent Effect [1] [%] | Percent Effect [2] [%] | Percent Effect [3] [%] | Percent Effect [4] [%] | Percent Effect (Trypanosoma cruzi) [%] | Percent Effect [5] [%] | Percent Effect [6] [%] | Percent Effect (Homo sapiens) [%] | Percent Effect [7] [%] | Percent Effect [8] [%] | Percent Effect [9] [%] |
| --- | --- | --- | --- | --- | --- | --- | --- | --- | --- | --- | --- |
| CN1CCN(C(=O)c2cnc3c(cnn3C3CCCC3)c2)CC1 | -5.03 | 12.7 | -2.67 | -0.596 | 8.78 | 5.7 | 1.72 | -7.07 | 5.42 | 16.5 | -5.9 |
| CCN(Cc1ccc2c(c1)OCO2)C(=O)c1ccc(C)[nH]c1=O | -4.38 | 13.2 | -8.05 | -3.99 | 11.5 | -1.92 | 11.9 | 15.1 | 10.3 | 19.5 | -15.7 |
| Cc1nc(C)c2c(n1)CCN(C(=O)CC1CC1)CC2 | 3.82 | 10.8 | 4.71 | -10.8 | -5.57 | 2.87 | 21.2 | 10.2 | 3.24 | 12.8 | -3.91 |
| CCc1ccc(CN(CCCn2ccnc2)Cc2ccc(C)s2)o1 | -8.95 | 1.35 | 1.91 | 2.18 | -0.79 | -3.94 | 9.36 | 38.5 | 0 | -6.49 | -8.71 |
| CCOc1ccc(CC(CNC(=O)c2occc2C)C(N)=O)cc1 (stereo not given) | -5.57 | 10.4 | -18.6 | -5.56 | -3.23 | 1.47 | 3.64 | 9.64 | 7.62 | 11.8 | -12.3 |
| CCOCC1CN(C(=O)c2ccncc2)Cc2nn(C)cc21 (stereo not given) | 2.34 | 16 | -4.74 | 2.25 | 0.193 | -51.1 | 9.23 | -2.51 | 6.25 | 22.5 | -3.97 |
| CC(O)CN1CCN(C(=O)c2cccn2Cc2ccncc2)CC1 (stereo not given) | -5.17 | 10.1 | 0.216 | 10.1 | 2.74 | 2.66 | -2.38 | 3.13 | 0.493 | 13.9 | -8.49 |
| CCn1c(C)cc(C(=O)N2CCCC(c3nc(C)no3)C2)c1C (stereo not given) | -3.15 | 15.6 | 3.61 | -3.42 | 2.06 | 1.47 | 17.5 | 14.4 | 8.57 | 9.41 | -22.5 |
| Cc1nccn1CCC1CCCCN1C(=O)c1ccc2[nH]nnc2c1 (stereo not given) | -2.88 | 10.7 | -0.957 | 10 | 2.63 | 16.7 | 9.59 | 7.47 | 3.83 | 6.17 | -6.44 |
| CN(CCN1CCCCCC1)C(=O)c1cc(CN2CCC(O)CC2)on1 | -4.14 | 2.74 | -1.87 | -2.01 | 2.74 | 0.909 | 13.3 | -3.45 | 8.6 | 15 | -2.4 |
| O=C(NCC1CCS(=O)(=O)C1)c1sccc1-c1ccc(F)cc1 (stereo not given) | -4.74 | -54 | -1.29 | 24.1 | 8.5 | 4.71 | 13.3 | 4.09 | 4.3 | 18.5 | 0.115 |
| CC1CN(CC(=O)NC(=O)NCc2ccccc2)CCO1 (stereo not given) | -0.548 | 15.8 | 0.54 | -9.53 | 3.21 | -1.18 | 19.5 | 11.4 | 2.13 | 7.79 | -8.02 |
| Cc1cc(CN2CCN(C(=O)NC(C)c3cccnc3)CC2)on1 (stereo not given) | -2.66 | 13.2 | -2.63 | 3.25 | 8.08 | 1.92 | 10.7 | 2.49 | -0.49 | 19.5 | -6.79 |
| COc1ccc(CN(Cc2cccnc2)CC2CCCO2)c(OC)c1 (stereo not given) | -1.69 | -2.67 | 11.4 | 2.14 | 6.69 | -1.63 | 7.67 | 3.47 | 2.13 | 6.41 | -2.64 |
| CSC(C)C(=O)N1CCCN(Cc2cscn2)CC1 (stereo not given) | -3.08 | 18.4 | 1.3 | -6.37 | -1.13 | -3.45 | 15.9 | 9.75 | 4.41 | 9.76 | -13.2 |
| O=C1CC(c2ccc(F)c(F)c2)c2snc(C(=O)O)c2N1 (stereo not given) | -0.493 | -6.67 | 4.23 | 3.7 | -2.36 | 0.176 | 2.77 | -4.84 | 2.12 | -5.13 | -4.62 |
| CCn1c(CN2CCN(CC(N)=O)CC2)nc2c(F)cccc21 | -3.22 | 5.26 | 7.34 | 6.21 | 8.84 | -2.3 | 1.34 | -11.4 | 7.35 | 9.76 | -5.52 |
| CCn1ccnc1CN1CCOC(CNc2cccnn2)C1 (stereo not given) | -0.964 | 18.2 | -6.06 | 5.48 | 1.5 | 2.85 | 16.4 | 17.5 | 4.85 | 19.5 | -8.74 |
| CCOCCn1nc(C)cc1C(=O)N1CCN(C(C)C)C(CC)C1 (stereo not given) | -4.36 | 2.7 | -2.68 | 4.47 | 6.56 | -1.43 | 10.9 | 10.2 | 3.7 | 12.2 | -1.83 |
| CC(C(=O)N1CCC(Nc2cccnn2)CC1)n1ccnc1 (stereo not given) | -2.11 | 5.41 | -6.39 | 14.9 | 4.43 | -3.21 | 3.42 | 11.9 | 3.45 | 6.17 | -6.18 |

— ChEMBL document CHEMBL3988442, “University of Dundee, Small-Polar-MMV Screening Library” (2021)
